Bioassay records as filed in PubChem BioAssay.
rRNA inh HTS: inhibits bacterial ribosomal RNA function over humanized ribosomes. GFP signal change (wild-type ribosome), % (test concentration not listed). E. coli WT GFP vs humanized-ribosome RFP mutants, fluorescence, 24 h; hits give low values; DMSO median 0, no signal -100. 1.6% of 350,000 active;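 active = significant combined selectivity score with lowered wild-type GFP, culture density cut under 30%, mutant RFP and density less affected; inactive = any of these conditions unmet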
Casp6 inh: caspase-6 (human) enzyme inhibition. 0.53% of 350,000 active. purified caspase-6, Z-VEID-R110 cleavage fluorescence. inhibition, % at 12.5 µM. P55212;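 active = mean inhibition across replicates at least about 35%, with every replicate also reaching that limit, limit read from the data; inconclusive = only one of the two criteria met; inactive = neither criterion met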
Target sequence (P55212 24-179 limits assumed): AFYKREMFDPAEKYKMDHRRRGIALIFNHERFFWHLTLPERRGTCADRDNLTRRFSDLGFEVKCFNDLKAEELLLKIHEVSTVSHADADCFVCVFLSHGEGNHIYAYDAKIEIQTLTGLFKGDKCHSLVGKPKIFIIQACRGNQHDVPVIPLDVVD
Target sequence (P55212 194-293 limits assumed): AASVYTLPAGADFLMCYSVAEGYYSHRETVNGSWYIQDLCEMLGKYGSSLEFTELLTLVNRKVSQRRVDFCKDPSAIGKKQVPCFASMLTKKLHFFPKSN
NSD2 inh: inhibitors of human histone methyltransferase NSD2; O96028; NSD2 peptide methylation, AlphaScreen, 120 min; inhibition, % at 12.5 µM; 0.54% of 310,000 active; in the data active = inhibition above about 50%
MLL AF4-AF9 inh: MLL-AF4/AF9 protein interaction inhibition | P42568 | AlphaScreen, biotin-AF4 peptide binding to FLAG-AF9 | AID 651704 | 0.47% of 350,000 active | inhibition, % at 10 µM;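 active = every replicate reaching a set inhibition limit, whatever the replicate mean, cut at about 25% in these data; inconclusive = mean inhibition reaches that limit but some replicates miss it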
RAD52 inh: blocks human RAD52 DNA annealing | P43351 | recombinant RAD52 DNA annealing, FRET fluorescence | inhibition, % at 18.7 µM | 0.46% of 360,000 active | AID 651710;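 active = every replicate showing at least 50% inhibition; inconclusive = mean inhibition at least 50% but not in every replicate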
AID977621: growth inhibition of wild-type GFP E. coli, dose response, H69 mutant RFP, cherry-pick; AID 977621; E. coli wild-type GFP strain growth, fluorescence, 24 h; 1,900 tested, under 10 active; shares compounds with rRNA inh HTS; activity change, negative = inhibition at 50 µM;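 active = Wild-type ribosome reporter drop at least double the humanized mutant ribosome reporter drop, growth loss under a set limit; inconclusive = no clear call, values can overlap the other calls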;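 also: wild-type GFP and H69 mutant RFP strains grown together 50/50 in each well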
AID977628: growth of wild-type and h24-humanized E. coli strains – h24 mutant RFP vs wild-type GFP, cherry-pick, dose response | activity change, negative = inhibition at 50 µM | shares compounds with rRNA inh HTS | 1,900 tested, under 10 active | E. coli WT GFP strain growth, fluorescence, 24 h | AID 977628;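 active = compound lowering the normal-ribosome reporter at least twice as much as the humanized-ribosome reporter, growth loss under a set limit; inconclusive = no clear call, values can overlap the other calls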;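 also: wild-type GFP and h24 humanized RFP strains co-cultured 1 to 1 per well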
A number is an active result; i = inactive; ? = inconclusive; nt = no result given. Most compounds without a hit are left out; they make up all but 2.5% or so of the library.

SMILES	rRNA inh HTS	Casp6 inh	NSD2 inh	MLL AF4-AF9 inh	RAD52 inh	AID977621	AID977628
C[C@H](CO)N1C[C@H](C)[C@H](CN(C)C(=O)Nc2ccc(F)cc2)Oc2c(NC(=O)Nc3ccccc3)cccc2C1=O	-23	i	nt	i	i	i	?
COc1ccccc1NC(=O)Nc1ccc2c(c1)C(=O)N(C)C[C@H](OC)[C@H](C)CN(C)[C@@H](C)CO2	i	nt	nt	i	i	nt	nt
O=S(=O)(N[C@@H]1CCCN(Cc2ccc(OCCO)cc2)C1)c1cc(Cl)ccc1Cl	nt	i	nt	i	i	nt	nt
COc1cccc(NC(=O)N(C)C[C@H]2Oc3ncc(C#Cc4cccnc4)cc3C(=O)N([C@H](C)CO)C[C@H]2C)c1	-39	i	nt	i	i	i	i
CC(C)NC(=O)N(C)C[C@H]1Oc2ccccc2C(=O)N(C)C[C@@H]1C	i	nt	nt	nt	nt	nt	nt
CCc1ccc(O)c(N=Cc2ccccc2O)c1	i	i	nt	i	i	nt	nt
COc1cccc(SCC(=O)N2CCN(c3ccccc3)CC2)c1	-23	i	i	i	i	i	?
S=C1SCN(Cc2cccnc2)CN1Cc1cccnc1	-29	i	i	i	i	i	i
Cc1noc(C)c1COc1cccc(C(=O)N2CCc3ccccc32)c1	-41.1	i	i	i	i	i	i
C[C@H](CO)N1C[C@H](C)[C@@H](CN(C)C(=O)Nc2ccccc2)OCCCC[C@H](C)Oc2ccc(NC(=O)NC3CCCCC3)cc2C1=O	i	i	nt	i	i	nt	nt
Cc1ccc(/C=N/n2cnnc2)s1	nt	nt	i	nt	nt	nt	nt
CCNC(=O)C1(C)CCCN(Cc2cccc3ccccc23)C1 (centres undefined)	-23	i	i	i	i	nt	?
CN(CC(=O)Nc1cccc(F)c1)C(=O)Cn1c(=O)oc2ccccc21	-17	i	i	i	i	i	i
O=C(O)c1cccnc1SCc1ccccc1Cl	-22	i	nt	i	i	i	nt
CS(=O)(=O)Nc1ccccc1C(=O)NCCSc1ccccc1	-22	i	i	i	i	i	i
CCCC#C/C(CCC)=C1\c2ccccc2C(=O)N1c1ccccc1	-16	i	nt	i	i	i	?
C[C@@H]1CN([C@H](C)CO)C(=O)c2cccc(NC(=O)Nc3ccc4c(c3)OCO4)c2O[C@@H]1CN(C)C(=O)Nc1ccc(C(F)(F)F)cc1	i	i	nt	i	i	nt	nt
COc1cc2cc(C(=O)Nc3ccc4c(c3)OCCO4)[nH]c2cc1OC	-21	i	i	i	i	i	i
CC(NC(=O)c1c(N)[nH]c(C(=O)c2ccc(Cl)cc2)c1-c1ccc(Br)cc1)c1cccc2ccccc12 (centres undefined)	nt	i	nt	nt	i	nt	nt
COc1ccc(NC(=O)c2cccc(Oc3ccc([N+](=O)[O-])cc3Cl)c2)cc1	-24	i	i	i	i	i	i
Cc1ccc2nc(SCC(=O)c3ccc4c(c3)NC(=O)CO4)[nH]c2c1	-21	i	i	i	i	i	?
CCCn1c(SCC(=O)Nc2ccccc2C(=O)OC)nc2c1c(=O)n(C)c(=O)n2C	nt	nt	i	nt	nt	nt	nt
CCCn1c(=N)n(CC(=O)C(C)(C)C)c2ccccc21	nt	nt	i	nt	nt	nt	nt
CC(C)NC(=O)N(C)C[C@@H]1OCCCC[C@@H](C)Oc2ccc(NC(=O)C3CCCCC3)cc2C(=O)N([C@@H](C)CO)C[C@H]1C	i	nt	nt	nt	nt	nt	nt
O=C(NCCc1ccccc1)c1ccc([N+](=O)[O-])cc1	nt	nt	i	nt	nt	nt	nt
SMILES	rRNA inh HTS	Casp6 inh	NSD2 inh	MLL AF4-AF9 inh	RAD52 inh	AID977621	AID977628
Cc1ccc(Nc2nc(C(=O)NCC3CCCO3)cs2)cc1 (centres undefined)	-42.4	i	i	i	i	i	i
Cc1nnc2sc(SCC(=O)Nc3ccc(Br)cc3)nn2c1=O	-24	i	i	i	i	i	nt
O=S(=O)(c1ccc(F)cc1)N1CCc2ccccc21	i	i	i	i	i	nt	nt
C[C@@H]1CCCCO[C@@H](CN(C)C(=O)c2ccccc2)[C@H](C)CN([C@@H](C)CO)C(=O)c2cc(NC(=O)Cc3ccccc3)ccc2O1	-25	i	nt	i	i	nt	?
CC(=O)c1c(C)[nH]c(C(=O)Nc2nc(C)cs2)c1C	-21	i	i	i	i	i	i
COCCNC(=O)CCSCc1ccccc1F	nt	nt	i	nt	nt	nt	nt
COc1ccc(Oc2ccc(C(F)(F)F)cc2NC(=O)CC(CC(=O)O)c2ccccc2)cc1 (centres undefined)	-36	i	i	i	i	i	nt
Cc1ccc(NC(=O)C2CCCN(c3ncnc4c3nc3n4CCCCC3)C2)cc1Cl (centres undefined)	-18	i	i	i	i	i	?
COc1ccc(CNC(=O)C[C@H]2C[C@@H]3c4cc(NS(=O)(=O)c5ccc(F)cc5)ccc4O[C@@H]3[C@@H](CO)O2)cc1	i	i	nt	i	i	nt	nt
O=C(C[C@H]1CC[C@H](NC(=O)Nc2ccccc2F)[C@H](CO)O1)NCc1ccc(-c2ccccc2)cc1	-20	i	nt	i	i	i	?
O=C(Nc1cccc(Cl)c1)N1C[C@H]2[C@@H](c3ccccc31)[C@H](CO)N2C(=O)c1ccncc1	i	i	nt	i	i	nt	nt
S=C1SCN(Cc2ccccc2)CN1Cc1ccccc1	i	i	i	i	i	nt	nt
C[C@@H]1CN([C@H](C)CO)S(=O)(=O)c2ccc(C#CC3CCCC3)cc2O[C@H]1CN(C)C(=O)C1CC1	i	i	nt	i	i	nt	nt
C[C@@H]1CCCCO[C@@H](CN(C)S(C)(=O)=O)[C@@H](C)CN([C@H](C)CO)C(=O)c2cc(NC(=O)Nc3cccc4ccccc34)ccc2O1	i	i	nt	i	i	nt	nt
Cc1noc(C)c1S(=O)(=O)Nc1cccc2c1O[C@@H](CN(C)CC1CC1)[C@@H](C)CN([C@H](C)CO)C2=O	i	i	nt	i	i	nt	nt
C=C(C)Cn1c(SCC(=O)O)nc2c1c(=O)[nH]c(=O)n2C	-12	i	nt	i	i	?	?
CO[C@@H]1CN(C)C(=O)c2cc(NC(=O)NC(C)C)ccc2OC[C@@H](C)N(C(=O)CC2CC2)C[C@@H]1C	i	i	nt	i	i	nt	nt
CO[C@H](CN(C)S(=O)(=O)c1ccccc1)[C@@H](C)CN(Cc1ccccc1Cl)[C@@H](C)CO	i	i	nt	i	i	nt	nt
CC(C)Cn1c(=O)c2ccccc2c2ccccc2c1=O	-28	i	nt	i	i	i	nt
CC(C)c1cn(CC[C@H]2CC[C@@H](NC(=O)c3cccc(F)c3)[C@@H](CO)O2)nn1	i	i	nt	i	i	nt	nt
O=C(C[C@@H]1C=C[C@H](NC(=O)Nc2ccc(C(F)(F)F)cc2)[C@@H](CO)O1)NCc1cccc(F)c1	i	i	nt	i	i	nt	nt
Cc1noc(C)c1NC(=O)N(C)C[C@H]1OCCCC[C@@H](C)Oc2ccc(NC(=O)Nc3ccccc3)cc2C(=O)N([C@@H](C)CO)C[C@H]1C	i	nt	nt	nt	nt	nt	nt
